Screen size: about 260,000 compounds; about 1,500 (0.58%) were called active. Inconclusive results (about 5%) are left out. Not all results are given here. Results with a measured potency or affinity are listed apart. Unmarked numbers belong to inactive results.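 Rule for the calls: active = inhibition above a set limit at one or more doses, reproduced on every date tested; inconclusive = results disagree between test dates, or hit never tested in dose response; inactive = the rest.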
Molecular target: Virion infectivity factor (Human immunodeficiency virus type 1 group M subtype B (isolate BH10)) + Virion infectivity factor (Human immunodeficiency virus type 1 group M subtype B (isolate BRU/LAI)) + Virion infectivity factor (Human immunodeficiency virus type 1 group M subtype B (isolate PCV12)) + Virion infectivity factor (Human immunodeficiency virus type 1 group M subtype B (isolate HXB2)) + DNA dC->dU-editing enzyme APOBEC-3G (Homo sapiens) (UniProt P69720+P69721+P69722+P69723+Q9HC16)
Experiment: inhibitors of Vif binding to APOBEC3G peptide, primary screen, biochemical, TR-FRET, GST-Vif 1-94, biotin-A3G peptide, dose response retest (AID 1117319);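 note: Vif residues 1-94 fused to GST binding biotinylated APOBEC3G peptide 110-148; 0% = full assay without inhibitor and 100% = GST in place of GST-Vif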
Settings: hits give high values

| SMILES | inhibition [%] |
| --- | --- |
| CCN(CC(=O)Nc1c(F)cccc1F)C(=O)c1ccc2c(c1)OCCO2 | 8.86 |
| CCOc1ccc(CN(C)C(=O)CCc2ccc(S(=O)(=O)N3CCCCCC3)cc2)cc1 | -5.71 |
| CNC(=O)c1c(NC(=O)CS(=O)(=O)c2ccccc2)sc(C)c1C | 2.6 |
| OC1CCCN(C(=S)Nc2ccc(SC(F)F)cc2)C1 (stereo not drawn) | 21.9 |
| Cc1ccc(NC(=O)CSc2nc(=O)n(CCN(C)C)c3c2CCCC3)cc1Cl | -8.42 |
| COC(=O)c1cc2occc2n1CC(=O)N(C)C1CCCCC1 | 15.2 |
| CN1CCN(c2cc(N3CCc4ccccc4C3)c(F)cc2[N+](=O)[O-])CC1 | -1.87 |
| COc1ccc(Br)c(C(=O)NNC(=O)c2ccc(NS(=O)(=O)c3cccs3)cc2)c1 | 2.76 |
| C(C#CCN1CCOCC1)#CCN1CCOCC1 | 5.57 |
| CCc1ccccc1Nc1nc(N)nc(CSc2nnnn2C)n1 | 0.07 |
| CSCCC(NC(=O)/C(=C\c1ccc(Cl)cc1)NC(=O)c1ccccc1)C(=O)O (stereo not drawn) | 1.24 |
| COc1cccc(=O)c2c(C)n(-c3cc(C)cc(C)c3)c(C)c12 | 21.8 |
| CCOc1ccccc1C(c1c(C)n(C)n(-c2ccccc2)c1=O)c1c(C)n(C)n(-c2ccccc2)c1=O | -1.18 |
| COc1ccc(-n2c(C)c3c(OC)cccc(=O)c3c2C)cc1 | 32.9 |
| CCOc1ccccc1-c1cc(-c2ccccc2)nc2c1c(=O)n(C)c(=O)n2C | -7.81 |
| COc1ccc(CNC(=O)Cn2cnc3c(OCc4ccccc4)ncnc32)cc1 | -3.17 |
| Cc1ccc(S(=O)(=O)Nc2ccccc2-c2ccccc2)cc1 | -0.15 |
| Cc1ccc(S(=O)(=O)c2c(C)nn(C(C)(C)C)c2OC(=O)CC(C)C)cc1 | -0.23 |
| CCN1CCN(C(=O)Cn2cnc3sc(C)c(S(=O)(=O)N4CCN(c5ncccn5)CC4)c3c2=O)CC1 | 6.94 |
| CCN=c1scc(-c2cccs2)n1/N=C/c1cc(OC)ccc1O | 11.2 |
| CN=c1scc(C)n1/N=C/c1cc(Br)c(O)c(OC)c1 | 17.7 |
| CN=c1scc(-c2ccccc2F)n1/N=C/c1ccc[nH]1 | 3.11 |
| COCCN=c1scc(-c2cccs2)n1/N=C(\C)c1ccco1 | -4.46 |
| CCOc1ccc(C(=O)NCC(C)C)cc1 | 1.08 |
| Cc1ccc(C)c(NC(=O)N2CCc3ccccc3C2)c1 | -0.5 |

| SMILES | inhibition [%] |
| --- | --- |
| Cc1cc(C)n(CC2CC(=O)N(c3ccc(Cl)cc3)C2=O)n1 (stereo not drawn) | -0.66 |
| CC(=O)N1CCN(C(=O)c2ccc(Oc3ccccc3)cc2)CC1 | -9.55 |
| Cc1ccc(N2C(=O)CN(Cc3sccc3C)C2=S)cc1C | 8.31 |
| CC1C/C=C/C=C/C=C/C=C/C(O[C@@H]2O[C@H](C)[C@@H](O)[C@H](N)[C@@H]2O)CC2OC(O)(CC(O)CC3OC3/C=C/C(=O)O1)CC(O)C2C(=O)O (stereo partly drawn) | -4.31 |
| COc1ccc(C(=O)O/N=C(\N)c2ccccc2)c(OC)c1 | 2.57 |
| O=C1NC2(CCCCC2)C(=O)N1Cc1cc(=O)n2ccsc2n1 | -0.24 |
| CC(C(=O)NCc1ccc2c(c1)OCO2)c1ccc([N+](=O)[O-])cc1 (stereo not drawn) | 6.03 |
| Nc1nc(SCc2ccccc2)c2[nH]cnc2n1 | -9.37 |
| CNc1ncnc(Sc2nc(N)nc3nc[nH]c23)c1[N+](=O)[O-] | 16.1 |
| CC1(C)C2C(Cl)(Cl)C2(C)c2ccccc2N1C=O (stereo not drawn) | -2.3 |
| COc1ccc(-c2nc3ccccc3n2OC(C)C(=O)O)cc1 (stereo not drawn) | -3.4 |
| COc1ccc(-c2nc3ccccc3n2OCC(=O)O)cc1 | 15.9 |
| Cn1[nH]c(C(F)(F)F)c(C=NCc2ccc(Cl)cc2)c1=O | -4.02 |
| COc1cccc(-c2cc3c(=O)n(-c4ccccc4)c(=S)[nH]c3s2)c1 | -16.9 |
| Cc1c(C)n2c3c(cccc13)CC2 | 3.05 |
| CC(=O)c1ccc(NC(=O)c2cccc(NC(=O)c3ccccc3)c2)cc1 | -13.5 |
| O=C(Nc1ccccc1)c1cccc(C(F)(F)F)c1 | 0.71 |
| O=C(Nc1ccc(N2CCOCC2)cc1)c1ccc2nc(-c3ccco3)c(-c3ccco3)nc2c1 | 10.5 |
| O=C(Nc1cccc(-c2nnc(-c3ccco3)o2)c1)c1ccccc1 | -5.38 |
| O=C(c1ccccc1)c1ccc2nc(-c3ccco3)c(-c3ccco3)nc2c1 | 3.26 |
| O=C(Nc1cccc(C(F)(F)F)c1)c1ccco1 | -3.65 |
| COc1ccc2cc(C3=CC(=O)CC(C)(C)C3=O)ccc2c1 | 4.18 |
| Cc1cc(C)nc(-n2ncc3c2CCCC3=O)n1 | -7.41 |
| COc1ccc([C@@H]2C[C@H]3[C@@H](CN2S(=O)(=O)c2ccccc2)C(=O)C[C@@H](c2ccccc2F)N3S(=O)(=O)c2ccc(C)cc2)cc1 | -4.64 |
| CC1CCOC2(O1)C(=O)N(CN1CCN(c3cccc(Cl)c3)CC1)c1ccccc12 (stereo not drawn) | 16.9 |

| SMILES | inhibition [%] |
| --- | --- |
| Cc1ccc(Nc2nc(=O)[nH]nc2C)cc1 | 23.2 |
| COCCNC(C(=O)Nc1ccc([N+](=O)[O-])cc1Br)c1ccccc1 (stereo not drawn) | -2.09 |
| Cc1noc(NS(=O)(=O)c2ccc(NC(=O)CCCOc3ccc(Cl)cc3Cl)cc2)c1C | 2.83 |
| Cc1nnc(NC(=O)CSc2nnc(NC(=O)C(C)(C)C)s2)s1 | 22.2 |
| C=CCSc1nnc(NC(=O)CSc2ccccn2)s1 | -2.29 |
| C#CCOCCOCCOCCNc1nc(N2CCN(C(=O)[C@H](Cc3ccc(O)cc3)n3cc([C@@H](N)C(C)CC)nn3)CC2)nc(N2CCN(C(=O)[C@H](CCCCN)n3cc([C@@H](N)CO)nn3)CC2)n1 (stereo partly drawn) | -12.6 |
| O=C(COc1c(F)c(F)cc(F)c1F)NNC(=O)CC1CCS(=O)(=O)C1 (stereo not drawn) | -4.18 |
| CC1CN(S(=O)(=O)c2cccc(C(=O)OCC(=O)NCc3ccccc3)c2)CC(C)O1 (stereo not drawn) | -6.28 |
| Cc1ccc(N2C(=O)c3ccccc3C2C(=O)c2cc(C)ccc2O)cc1 (stereo not drawn) | 30.2 |
| COc1ccc(N2C(=O)c3ccccc3NC2c2ccccc2O)cc1 (stereo not drawn) | -3.39 |
| CC(=O)SC1CC(=O)N(c2ccc(C(C)(C)C)cc2)C1=O (stereo not drawn) | -11.1 |
| COc1ccc(C(=O)NCc2ccccn2)cc1 | 19.1 |
| O=C(NCCc1ccccc1)c1ccc2nccnc2c1 | 28.7 |
| O=C(NCCc1ccccc1)c1coc(=O)c(Br)c1 | -22.2 |
| COc1ccc(CCNC(=O)c2cc(-c3ccco3)on2)cc1OC | -1.47 |
| O=C(NCCc1ccccc1)c1cc(-c2ccco2)on1 | 25.6 |
| CCc1nc2ccc(C(=O)NCCc3ccc(OC)c(OC)c3)cc2nc1CC | 0.19 |
| O=C(NCc1ccccn1)c1ccc(NC(=O)c2ccco2)cc1 | 1.9 |
| O=C(NCc1ccccn1)c1ccc(=O)oc1 | 11.6 |
| CCN(Cc1ccc(NC(C)=O)cc1)CC1CCCN(CCc2cccc(OC)c2)C1 (stereo not drawn) | 3.62 |
| O=C(Cn1nnc(-c2ccccc2Cl)n1)Nc1cccc(S(=O)(=O)N2CCCC2)c1 | -4.6 |
| COC(=O)c1ccccc1NC(=O)Nc1ccc(Cl)cn1 | -0.47 |
| O=C(NCc1ccccc1)c1ccc2nccnc2c1 | -2.53 |
| CCc1nc2ccc(C(=O)NCc3ccccc3)cc2nc1CC | 13.9 |
| CC(C(=O)N1CCN(c2ccc(Cl)cc2)CC1)c1ncc(C(F)(F)F)cc1Cl (stereo not drawn) | -3.01 |

| SMILES | inhibition [%] |
| --- | --- |
| Cc1ccc(S(=O)(=O)NCc2nnc(SCC(=O)Nc3cccc(C)c3C)n2C)cc1 | -1.43 |
| NS(=O)(=O)c1ccc(NC(=O)NC2CCCCC2)cc1 | 1.56 |
| CSc1oc(-c2ccco2)nc1S(=O)(=O)c1ccc(F)cc1 | 9.31 |
| CSc1oc(-c2ccco2)nc1S(=O)(=O)c1ccc(Br)cc1 | 6.37 |
| Cc1ccc2nc3sc(C(=O)Nc4ccc(N5CCOCC5)cc4)c(N)c3cc2c1 | 12.2 |
| NC(=O)c1ccc(OCC(F)(F)F)nc1 | -12.4 |
| O=C(NC(=S)N1CCN(c2ccc([N+](=O)[O-])cc2)CC1)c1ccccc1Cl | 0.79 |
| C[C@@H]1CCCCO[C@H](CN(C)C(=O)Nc2cccc3ccccc23)[C@@H](C)CN([C@H](C)CO)C(=O)c2cc(N(C)C)ccc2O1 | 4.84 |
| CC(=O)N=Cc1c(C)c(C#N)c(=O)n(C)c1O | 6.56 |
| Cc1c(/C=N/Nc2ccc(F)cc2)c(O)n(C)c(=O)c1C#N | 12.3 |
| O=C(C1CCN(S(=O)(=O)c2ccc3c(c2)OCCO3)CC1)N1CCc2ccccc21 | 24.2 |
| Oc1ccc(Cl)cc1N=Nc1ccccc1 | 0.9 |
| CNS(=O)(=O)c1cc(O)c2c(S(=O)(=O)NC)cccc2c1 | 1.99 |
| COc1ccccc1C(=O)NCCC(=O)Nc1ccc(S(=O)(=O)N2CC(C)CC(C)C2)cc1 (stereo not drawn) | -5.91 |
| CC(C)OC(=O)CSc1nnc(Cc2ccccc2)n1C | 1.42 |
| Cc1cc([N+](=O)[O-])cc2ncccc12 | 22.2 |
| CC1(C)CC(=O)C2=C(C1)Nc1cc(C(=O)c3ccccc3)ccc1NC2c1ccccn1 (stereo not drawn) | 1.75 |
| Cc1ccc([N+](=O)[O-])cc1S(=O)(=O)Nc1ccccn1 | 11.9 |
| O=[N+]([O-])c1ccc(Cl)c2c1C1C=CCC1C(c1ccccn1)N2 (stereo not drawn) | -2.51 |
| COc1ccc(OC)c(C2Nc3c(Cl)ccc(C(=O)O)c3C3C=CCC32)c1 (stereo not drawn) | -11.5 |
| O=C(O)c1cc(-c2ccccn2)n[nH]1 | -8.59 |
| O=C(O)c1ccc2c(c1)C1C=CCC1C(c1cc3c(cc1Br)OCO3)N2 (stereo not drawn) | -3.12 |
| CN(C)C(=O)c1ccc2c(c1)C1C3CCC(C3)C1C(c1ccccc1)N2 (stereo not drawn) | -2.04 |
